# Reference: PubChem BioAssay
# Values joined by “and” are separate entries in the source; they are usually repeats but may differ in a detail not shown here. Equal entries are not always repeated. Results filed as inconclusive are left out. Active and inactive are the calls of the source. Unless noted, no cut-off is given here; in the data, nearly all actives have AC50 up to about 26 µM.
# How the values were obtained:
# [1] = differential killing of epithelial or mesenchymal cells, primary screen, imaging, PC-3E GFP, TEM4-18 mCherry, co-culture (AID 1345086;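 active = compounds killing one labelled cell type while sparing the other, by normalised counts and ratio limits, not self-fluorescent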;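 for all read-outs here: cells exposed to compound for 72 h before imaging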;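 for red/green cell ratio (normalised): normalised mesenchymal count divided by normalised epithelial count so high means epithelial killing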); conditions: imaging cell counts, at 1 µM; for red/green cell ratio (normalised): actives lie on both sides, counts scaled to control wells, 1 = unselective
# [2] = growth inhibition of DIPG glioma cells, dose response, cell-based, SU-DIPG-XVII, MIPE5.0, CellTiter-Glo, qHTS (AID 1347060); conditions: SU-DIPG-XVII viability, CellTiter-Glo ATP luminescence
# [3] = growth inhibition of DIPG glioma cells, dose response, cell-based, JHH-DIPG-1, MIPE4.0, CellTiter-Glo, qHTS (AID 1347062; cut-off not given, nearly all actives have AC50 up to about 27 µM); conditions: JHH-DIPG-1 viability, CellTiter-Glo ATP luminescence
# [4] = growth inhibition of DIPG glioma cells, dose response, cell-based, SU-DIPG-IV, MIPE4.0, CellTiter-Glo, qHTS (AID 1347063; cut-off not given, nearly all actives have AC50 up to about 30 µM;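 note: compound exposure lasted 48 hours before the viability readout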); conditions: SU-DIPG-IV viability, CellTiter-Glo ATP luminescence
# [5] = growth inhibition of DIPG glioma cells, dose response, cell-based, SU-DIPG-XIII, MIPE5.0, CellTiter-Glo, qHTS (AID 1347064; cut-off not given, nearly all actives have AC50 up to about 23 µM); conditions: SU-DIPG-XIII viability, CellTiter-Glo ATP luminescence
# [6] = viability loss in pontine glioma line – cell-based, SU-DIPG-XXV, MIPE5.0, CellTiter-Glo, qHTS, dose response (AID 1347065); conditions: CellTiter-Glo ATP luminescence;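 note: cells exposed to compound for 48 hours before ATP readout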
# [7] = SU-DIPG-XXV glioma cell viability, MIPE5.0 library, qHTS (AID 1347068; cut-off not given, nearly all actives have IC50 up to about 30 µM)
# [8] = sensitizers of A549 cells to miR-34 induction, primary screen, imaging, A549 dox-inducible miR-34, nuclei and caspase counts (AID 1347080;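 active = compounds whose cell count with miR-34 switched on is under 0.7 times the count with it off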); conditions: A549 miR-34 inducible, Hoechst nuclei count, 48 h
# [9] = target: NAD(+) hydrolase SARM1 (Homo sapiens) (UniProt Q6SZW1); experiment: SARM1 TIR NADase inhibitors, cell lysate, NAD-Glo luminescence (AID 1508614;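 active = compound whose remaining NAD level is above about 45 nM, limit read from the data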;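 note: higher remaining NAD means stronger inhibition of SARM1 NADase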); conditions: SAM-TIR HEK293T lysate NADase, at 1 µM, stronger effect = higher value
# [10] = target: ATP-dependent translocase ABCB1 (Homo sapiens) (UniProt P08183); experiment: MDR1 (ABCB1) efflux transporter inhibition, cell-based (AID 377; in the data active = fluorescence slope change above about 50%); conditions: MDR1-expressing cells, fluorescent substrate accumulation slope; stronger effect = higher value; concentration not given here
# [11] = hESC survival regulators, cell-based (AID 493140; call rule not given here;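 note: cells exposed to compounds for four days before counting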); conditions: human embryonic stem cell survival screen; stronger effect = higher value
# [12] = liver-stage malaria parasite growth inhibition, primary screen, cell-based, HepG2, luciferase luminescence, HepG2 viability (AID 624349; in the data active = parasite load remaining mostly below about 12%, no sharp cut-off; inactive = mostly above about 10%;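 note: 100% = mean of DMSO negative control wells on the same plate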); conditions: P. berghei liver stage in HepG2, luciferase luminescence, concentration not given here; parasite load remaining: stronger effect = lower value; viability: measured here: HepG2 viability without parasites
# [13] = JHH-DIPG-1 glioma cell viability, MIPE5.0 library, CellTiter-Glo luminescence, qHTS (AID 1347067); conditions: JHH-DIPG-1 glioma viability, CellTiter-Glo ATP luminescence;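 note: cells exposed to compound for 48 hours before readout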
# [14] = survival rescue of mitochondrial mutant cells in low glucose, primary screen, MELAS cybrids, Rieske KO mouse fibroblasts, CellTiter-Glo (AID 1508586;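 active = mean z-score across replicates of 1.96 or higher in either the MELAS or the Rieske mutant cell line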;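 note: z relative to plate mean and SD of compound and empty wells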)
# [15] = viability rescue of complex I mutant cybrids, primary screen, cell-based, galactose medium, ATP luminescence (AID 1645843;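 active = z-score of at least 1.8 in each of two replicates, scored against plate mean and spread of sample wells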;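 note: positive z means more ATP and so rescue of galactose-driven cybrid death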); conditions: complex I mutant cybrid cells, 72 h, stronger effect = higher value
# [16] = measured here: epithelial PC-3E GFP cell survival
# [17] = measured here: mesenchymal TEM4-18 mCherry cell survival
# [18] = stronger effect = lower value, cell number ratio, induced over uninduced
# [19] = measured here: relative caspase fold change +Dox/-Dox
# [20] = measured here: total cells with miR-34 induction, stronger effect = lower value
# [21] = measured here: total cells without miR-34 induction
# Chain of ATP-dependent translocase ABCB1 (Homo sapiens) (P08183 whole entry, looked up): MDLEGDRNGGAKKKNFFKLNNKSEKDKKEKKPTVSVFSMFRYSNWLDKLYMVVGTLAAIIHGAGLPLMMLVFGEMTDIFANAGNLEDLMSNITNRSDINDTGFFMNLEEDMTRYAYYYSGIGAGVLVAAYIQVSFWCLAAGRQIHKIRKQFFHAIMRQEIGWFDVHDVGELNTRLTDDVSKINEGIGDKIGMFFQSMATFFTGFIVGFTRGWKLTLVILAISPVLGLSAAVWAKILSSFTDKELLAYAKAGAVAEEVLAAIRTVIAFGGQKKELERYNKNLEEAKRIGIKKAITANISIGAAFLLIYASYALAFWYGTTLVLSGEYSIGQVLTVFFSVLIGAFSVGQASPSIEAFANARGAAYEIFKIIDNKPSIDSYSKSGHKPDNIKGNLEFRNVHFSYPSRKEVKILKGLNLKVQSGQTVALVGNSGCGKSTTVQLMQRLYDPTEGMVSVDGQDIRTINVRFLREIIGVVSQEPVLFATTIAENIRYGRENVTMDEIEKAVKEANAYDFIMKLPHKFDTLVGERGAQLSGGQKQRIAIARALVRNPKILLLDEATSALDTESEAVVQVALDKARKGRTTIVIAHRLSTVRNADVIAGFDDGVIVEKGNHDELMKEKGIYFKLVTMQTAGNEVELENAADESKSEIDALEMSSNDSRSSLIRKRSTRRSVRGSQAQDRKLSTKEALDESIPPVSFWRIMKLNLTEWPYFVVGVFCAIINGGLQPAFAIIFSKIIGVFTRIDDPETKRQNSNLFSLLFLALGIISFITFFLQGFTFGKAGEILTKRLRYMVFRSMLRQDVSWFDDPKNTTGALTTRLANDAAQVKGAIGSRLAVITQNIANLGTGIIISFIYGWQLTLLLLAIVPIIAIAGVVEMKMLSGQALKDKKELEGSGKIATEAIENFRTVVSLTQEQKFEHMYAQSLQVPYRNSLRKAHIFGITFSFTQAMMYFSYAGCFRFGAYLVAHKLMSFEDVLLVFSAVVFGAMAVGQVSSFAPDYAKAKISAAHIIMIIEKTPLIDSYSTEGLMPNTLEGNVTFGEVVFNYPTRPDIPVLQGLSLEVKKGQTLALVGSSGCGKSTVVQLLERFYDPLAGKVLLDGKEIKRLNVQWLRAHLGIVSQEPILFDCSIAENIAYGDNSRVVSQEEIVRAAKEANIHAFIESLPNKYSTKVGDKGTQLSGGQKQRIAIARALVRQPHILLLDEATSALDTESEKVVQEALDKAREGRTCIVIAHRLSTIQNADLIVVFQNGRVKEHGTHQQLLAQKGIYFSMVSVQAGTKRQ
# Chain of NAD(+) hydrolase SARM1 (Homo sapiens) (Q6SZW1 whole entry, looked up): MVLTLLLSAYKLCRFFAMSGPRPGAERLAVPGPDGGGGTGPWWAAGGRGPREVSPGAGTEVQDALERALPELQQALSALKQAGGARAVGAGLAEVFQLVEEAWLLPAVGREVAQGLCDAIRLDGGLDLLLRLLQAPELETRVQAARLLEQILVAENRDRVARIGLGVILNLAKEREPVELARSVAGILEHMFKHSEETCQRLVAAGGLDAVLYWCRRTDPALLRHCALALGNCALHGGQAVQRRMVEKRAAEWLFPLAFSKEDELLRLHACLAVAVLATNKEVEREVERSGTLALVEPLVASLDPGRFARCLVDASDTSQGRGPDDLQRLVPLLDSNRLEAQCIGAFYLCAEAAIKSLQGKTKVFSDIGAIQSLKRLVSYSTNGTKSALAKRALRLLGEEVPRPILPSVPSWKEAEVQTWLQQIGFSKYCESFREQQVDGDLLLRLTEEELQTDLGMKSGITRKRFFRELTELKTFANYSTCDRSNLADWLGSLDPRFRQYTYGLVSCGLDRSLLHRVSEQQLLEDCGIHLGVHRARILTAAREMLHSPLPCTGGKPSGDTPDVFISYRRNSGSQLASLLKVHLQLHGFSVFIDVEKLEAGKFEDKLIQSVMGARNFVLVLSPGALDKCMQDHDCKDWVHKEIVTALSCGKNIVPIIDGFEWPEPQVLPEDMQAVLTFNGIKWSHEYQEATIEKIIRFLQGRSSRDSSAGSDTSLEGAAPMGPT
structure (smiles),measurement,setting,value
N#C[C@@H]1C[C@@H]2C[C@@H]2N1C(=O)[C@@H](N)C12CC3CC(CC(O)(C3)C1)C2,red/green cell ratio (normalised),[1],0.9 (inactive)
same,normalised cell number,[1]; [16],1.31
same,normalised cell number,[1]; [17],1.19
same,outcome,[2],inactive
same,outcome,[3],inactive
same,outcome,[4],inactive
same,outcome,[5],inactive
same,outcome,[6],inactive
same,outcome,[7],inactive
same,fold change,[8]; [18],0.886 (inactive)
same,fold change,[8]; [19],0.64
same,cell count,[8]; [20],8720
same,cell count,[8]; [21],9840
same,remaining NAD,[9],10 nM (inactive)
CN[C@@H]1[C@H](O[C@H]2[C@H](O[C@@H]3[C@@H](O)[C@H](O)[C@@H](N=C(N)N)[C@H](O)[C@H]3N=C(N)N)O[C@@H](C)[C@]2(O)C=O)O[C@@H](CO)[C@H](O)[C@H]1O,fluorescence slope change,[10],2.1% (inactive)
same,survival,[11],20.6 (inactive)
same,parasite load remaining,[12],51.2% (inactive) and 45.6% (inactive) and 35.8% (inactive)
same,viability,[12],118% and 97.5% and 75%
same,red/green cell ratio (normalised),[1],0.77 (inactive)
same,normalised cell number,[1]; [16],1.28
same,normalised cell number,[1]; [17],0.98
same,outcome,[2],inactive
same,outcome,[5],inactive
same,outcome,[6],inactive
same,outcome,[13],inactive
same,outcome,[7],inactive
same,fold change,[8]; [18],0.935 (inactive) and 0.903 (inactive)
same,fold change,[8]; [19],0.998 and 1.43
same,cell count,[8]; [20],7810 and 9380
same,cell count,[8]; [21],8360 and 10400
same,z-score,"[14]; MELAS cybrid survival, CellTiter-Glo 48 h, stronger effect = higher value",-0.628 (inactive) and -0.564 (inactive)
same,z-score,"[14]; Rieske KO mouse fibroblast survival, CellTiter-Glo 72 h",-0.384 and -1.54
same,z-score,[15],-0.095 (inactive)
